Screening results (PubChem)
The list is not random: actives were taken first. Their share in the collection is about 14%.
Pf growth 96h: Primary qHTS for delayed death inhibitors of the malarial parasite plastid, 96 hour incubation; AID 504834, 2011; 6.9% of 320,000 active; Potency, µM (highest dose often 28.7 µM), hits mostly inhibitors; P. falciparum luciferase reporter growth, 96 h
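Erythrocytes infected with luciferase-expressing P. falciparum were dispensed at 2% hematocrit and 0.05% parasitemia (final), then incubated with compounds 96 hours at 37 C in 5% CO2. Luminescence after detection reagent addition reported growth.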
Sm TGR block: qHTS Assay for the Inhibitors of Schistosoma Mansoni Peroxiredoxins. Schistosoma mansoni thioredoxin glutathione reductase (TGR), Q962Y6. Potency, µM (highest dose often 114 µM), hits mostly inhibitors. AID 485364, 2010. 3% of 360,000 active. purified TGR, DTNB reduction, TNB absorbance 405 nm; further: nearly all actives have a fitted effect of over 60% in size
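First, TGR (20 nM dispensed) and NADPH were mixed with compound. Second, a 15 min room-temperature incubation followed. Third, further NADPH and then DTNB were added to start the reaction. Finally, TNB absorbance was monitored kinetically.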
Pf growth 48h: Primary qHTS for delayed death inhibitors of the malarial parasite plastid, 48 hour incubation. P. falciparum luciferase growth in erythrocytes, 48 h. Potency, µM (series often up to 28.7 µM), actives largely listed as inhibitors. 5.9% of 310,000 active. AID 504832, 2011
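Growth was read as firefly luciferase luminescence after a 48 h, 37 C, 5% CO2 exposure of compounds to reporter-bearing P. falciparum cultures (0.1% parasitemia, 2% hematocrit final) in Albumax-supplemented RPMI 1640.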
HCMV inh: qHTS Assay for inhibitors of the human cytomegalovirus (HCMV); HFF cells, HCMV-luciferase reporter, 72 h; hits give low values; activity change, negative = inhibition, % at 57.5 µM; 4.5% of 410,000 active; AID 1259415, 2018; in the data active means activity change below about -60%; inconclusive means no clear call, values can overlap the other calls; inactive means above about -39%
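After 16 h attachment at 37C, HFF cells received test compound and HCMV-luciferase (1 PFU/cell); reporter luminescence read 72 h later, data normalized against buffer-only and known inhibitor Salinomycin.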
Giardia FBPA inh: qHTS Assay for Inhibitors of Fructose-1,6-bisphosphate Aldolase from Giardia Lamblia; AID 2451, 2010; purified Giardia FBPA; A8B2U2; 0.71% of 290,000 active; Potency, µM (titrated, usually from 59.6 µM), actives largely listed as inhibitors; further: nearly all actives have a fitted effect of over 55% in size
Target sequence (A8B2U2 whole entry, looked up): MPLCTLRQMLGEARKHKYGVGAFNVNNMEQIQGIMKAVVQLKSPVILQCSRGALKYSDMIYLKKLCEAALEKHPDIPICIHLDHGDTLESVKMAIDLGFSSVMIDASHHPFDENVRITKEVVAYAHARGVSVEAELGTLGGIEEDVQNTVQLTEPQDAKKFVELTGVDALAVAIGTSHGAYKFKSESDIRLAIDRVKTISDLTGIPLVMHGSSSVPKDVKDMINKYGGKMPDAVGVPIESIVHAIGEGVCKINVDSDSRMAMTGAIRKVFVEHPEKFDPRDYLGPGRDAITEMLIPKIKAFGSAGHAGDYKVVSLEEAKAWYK
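Giardia FBPA (40 nM reagent) was preincubated 10 min at RT with compound (up to 57.5 uM final), then substrate plus GAPDH/TPI/NAD/arsenate coupling system with diaphorase/resazurin was added; resorufin fluorescence (525/598 nm) was read after 20 min.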
Each line names hits and unclear results; the compound was inactive in the other large screens. Unless noted, the call rests on the fitted dose curve; in most records, active means well fitted curve in the direction sought with a large enough effect; inconclusive means small, poorly fitted or top-dose-only effect, or another doubt; inactive means no such curve, though single readings can be large; an effect the other way counts as inactive or inconclusive.

CC(=O)Oc1ccc(C(=O)[C@H]2[C@H]3C(=O)N(c4ccc(C)cc4C)C(=O)[C@H]3[C@@H]3C=CC=NN32)cc1	Sm TGR block 18µM, Pf growth 48h inconclusive, Giardia FBPA inh inconclusive
O=C(Oc1c(CN2CCOCC2)cc(Cl)c2cccnc12)c1ccc(F)cc1	Pf growth 48h 4.7µM, HCMV inh -97, Giardia FBPA inh inconclusive
CC#CCN1c2ccccc2[C@]23C[C@@H](C(=O)OC)N(S(=O)(=O)c4ccc([N+](=O)[O-])cc4)C2=NC(C(=O)OC)=C(C(=O)OC)[C@H]13	none (no result: Pf growth 96h, Sm TGR block, Pf growth 48h, HCMV inh)
CC(C)NC[C@H]1CCc2cc(CO)c([N+](=O)[O-])cc2N1	none (no result: Sm TGR block, HCMV inh)
O=C(O)c1ccc2c(c1)C(=O)N(N1C(=O)c3ccccc3C1=O)C2=O	Pf growth 96h 9.3µM
CCOc1ccc(CCNC(=O)Cn2nc(C)c3c(C)n(-c4ccccc4)nc3c2=O)cc1OCC	Pf growth 96h inconclusive
CCOC(=O)c1nc(Nc2ccc(N3CCC(C)CC3)cc2)c2ccccc2n1	Pf growth 48h inconclusive
NNC(=O)CN1C(c2ccccc2Br)=Nc2ccc(Br)cc2C1c1ccccc1 (stereo not drawn)	Pf growth 96h inconclusive, Pf growth 48h inconclusive, Giardia FBPA inh inconclusive
COc1ccc(N2CCN(S(=O)(=O)CCNC(=O)Cc3ccc(OC)c(OC)c3)CC2)cc1	none (no result: Pf growth 96h, Pf growth 48h, Giardia FBPA inh)
COc1ccc(S(=O)(=O)n2ccc(C(C)Oc3ccc(-c4ccccc4)c(F)c3)n2)cc1 (stereo not drawn)	Pf growth 96h 17µM, Pf growth 48h 13µM, HCMV inh inconclusive
CCNC(=S)Nc1ccc(Cl)cc1Cl	Sm TGR block 45µM, HCMV inh -65
Cc1nc([N+](=O)[O-])cn1CC(O)c1ccc(-c2ccccc2)cc1 (stereo not drawn)	Pf growth 48h inconclusive
CC1Sc2ccc(S(=O)(=O)N3CCN(c4ccccc4)CC3)cc2NC1=O (stereo not drawn)	Pf growth 96h inconclusive, HCMV inh inconclusive (no result: Giardia FBPA inh)
Cc1cccc(C)c1NC(=O)CNC(=O)c1ccccc1	none
COC(=O)Cc1ccc(OC2(C)CCN(Cc3ccc(-c4ccccn4)cc3)C2)cc1 (stereo not drawn)	none (no result: Pf growth 96h, Sm TGR block, Pf growth 48h, Giardia FBPA inh)
O=C(CSc1n[nH]c(=O)[nH]c1=O)Nc1ccc(Br)cc1Br	none (no result: Giardia FBPA inh)
COCC(=O)NCc1ccc2c(c1)cc(C)n2C	Pf growth 96h 4.65µM
COc1cc(/C=C2\SC(=O)N(CCN)C2=O)ccc1OS(=O)(=O)c1cc(C)ccc1C	HCMV inh inconclusive
Cn1c(SCc2ccc(C#N)cc2)nnc1-c1ccncc1	none
O=C1C2C3C=CC(CC3)C2C(=O)N1c1ccccc1[N+](=O)[O-] (stereo not drawn)	Sm TGR block 18µM
Cc1ccsc1CNCC(O)c1ccccc1 (stereo not drawn)	Pf growth 48h 12µM, Giardia FBPA inh inconclusive
CCOC(=O)c1c(C)[nH]c(C(=O)CSc2nnc(C3CC3)n2N)c1C	Pf growth 48h 0.329µM (no result: Pf growth 96h)
COc1ccc(S(=O)(=O)NCc2ccncc2)cc1OC	HCMV inh -64.6
COc1cc(C(=O)Nc2ccc3oc(-c4cccnc4)nc3c2)cc(OC)c1OC	Pf growth 96h inconclusive
Cc1cc(SCn2nnc3ccccc3c2=O)nc2ccccc12	none
COCCCN1Cc2cccc(C(=O)O)c2C1=O	Pf growth 96h 8.3µM (no result: Pf growth 48h)
Clc1ccccc1NC1=NCCCS1	HCMV inh inconclusive
CC1(C(=O)NCc2cccnc2)CCC(=O)N1CCc1ccccc1 (stereo not drawn)	HCMV inh -97
CC(=O)Nc1nonc1-c1nc2ccccc2n1Cc1nnc(C)o1	none
CCCN(C(=O)Cn1nc(Cc2cccnc2)c2ccccc2c1=O)c1ccc(C(C)C)cc1	HCMV inh -63 (no result: Pf growth 96h, Pf growth 48h, Giardia FBPA inh)
CCOC(=O)C1CCCN(C(=O)c2cn(CC)c(=O)c3cc(OC)c(OC)cc23)C1 (stereo not drawn)	Pf growth 96h 1µM
Nc1nc(SCc2c(Cl)cccc2Cl)n[nH]1	Pf growth 96h 1.3µM (no result: Pf growth 48h)
Cc1cc(OCC(O)CN2CCN(c3cccc(Cl)c3)CC2)ccc1Cl (stereo not drawn)	none (no result: Pf growth 96h, Pf growth 48h, Giardia FBPA inh)
C=CC[C@@H](CC(=O)N[C@H](CO)Cc1ccccc1)C(=O)N[C@@H](C)COC(=O)[C@@H](CC=C)CC(=O)OC(C)(C)C	HCMV inh -60 (no result: Pf growth 96h, Sm TGR block, Pf growth 48h, Giardia FBPA inh)
CCN(CC)c1ccc2cc(-c3nc4ccccc4[nH]3)c(=O)oc2c1	none (no result: HCMV inh)
CCC(=O)Nc1nc2ccccc2n1Cc1ccccc1	Pf growth 96h inconclusive, Pf growth 48h inconclusive, HCMV inh -92
CC(=O)C1=NN(c2ccccc2)C2(S1)S/C(=C\c1ccccc1)C(=O)N2c1ccccc1 (stereo not drawn)	Pf growth 48h 11.7µM (no result: Pf growth 96h)
